Source: PubChem BioAssay (EPA / NIEHS)
Several values for one entry are separate records, joined by “and”; a condition that tells them apart may be missing. Equal values may be shown once. A structure can be active in one record and inactive in another. Activity calls are given as the source filed them. The calls were made as follows: active = hit-call score of the fitted dose curve at least 0.9, where 1 is the maximum; inactive = score below 0.9.

What was measured:
[1] = read-out: E-selectin (Homo sapiens) (UniProt P16581); experiment: BSK_SAg_Eselectin: BioMAP Diversity Plus: SAg Assay for Eselectin Biomarker Activity (AID 2283091); settings: primary human HUVEC with PBMC; actives raise or lower the signal
Method in brief: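 Human umbilical vein endothelial cells co-cultured with peripheral blood mononuclear cells, SAg system. E-selectin is measured by ELISA 24 h after dosing and fitted bidirectionally against DMSO. Cytotoxicity is checked by SRB staining of parallel cultures.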

[2] = read-out: Monokine induced gamma interferon (MIG), CXCL9 (gene 4283); experiment: BSK_SAg_MIG: BioMAP Diversity Plus: SAg Assay for Monokine induced gamma interferon (MIG) Biomarker Activity (AID 2283092); settings: primary human HUVEC with PBMC; actives raise or lower the signal
Method in brief: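 HUVEC plus human PBMC co-culture, chemicals dosed and MIG (CXCL9) quantified by ELISA at 24 h. Bidirectional curve fitting against DMSO as negative control and baseline, so both gain and loss of signal count as activity.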

[3] = BSK_SAg_PBMCCytotoxicity: PBMC Cytotoxicity Assessment in the BioMAP Diversity Plus: SAg Assay (AID 2283093); settings: primary human HUVEC with PBMC;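 also: fitted both ways against DMSO so a hit may be loss or gain of signal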;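 as to AC50: PBMC superantigen activated with SEB plus TSST-1 one hour after compound addition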
Method in brief: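 PBMC viability by Alamar Blue reduction, fluorescence read at 546/580 nm after 6 h dye exposure. Cells were dosed 1 h before SEB plus TSST-1 activation (20 ng/mL final each), then held 90 h; endothelial/PBMC human co-culture.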

[4] = read-out: Interleukin-8 (IL8), CXCL8 (gene 3576); experiment: BSK_SAg_IL8: BioMAP Diversity Plus: SAg Assay for Interleukin-8 (IL8) Biomarker Activity (AID 2283094); settings: primary human HUVEC with PBMC; actives raise or lower the signal
Method in brief: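 HUVEC/PBMC co-culture, 24 h post-dose; IL-8 by ELISA. Gain or loss of signal fitted bidirectionally vs DMSO baseline.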

[5] = BSK_SAg_Proliferation: Cell Proliferation Assessment in the BioMAP Diversity Plus: SAg Assay (AID 2283095); settings: primary human HUVEC with PBMC;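 also: relative cell number as total protein by SRB absorbance in sub-confluent culture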
Method in brief: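 HUVEC/PBMC co-culture, 96-well. TCA-fixed (10%), 0.1% SRB stain, A560 at 96 h. Protein content used as viability readout; bidirectional fitting vs DMSO control.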

[6] = BSK_SAg_SRB: Viability Assessment in the BioMAP Diversity Plus: SAg Assay (AID 2283096); settings: primary human HUVEC with PBMC;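 also: cells read one day after compound addition; hits may be either gain or loss of signal compared with DMSO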
Method in brief: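 Compounds were added to a human vascular co-culture of umbilical vein endothelium and PBMC. After 24 h, parallel cultures were fixed with 10% TCA, stained with 0.1% sulforhodamine B and read at 560 nm. Gain or loss of signal was fitted relative to DMSO.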

Chain of E-selectin (Homo sapiens) (P16581 whole entry, looked up): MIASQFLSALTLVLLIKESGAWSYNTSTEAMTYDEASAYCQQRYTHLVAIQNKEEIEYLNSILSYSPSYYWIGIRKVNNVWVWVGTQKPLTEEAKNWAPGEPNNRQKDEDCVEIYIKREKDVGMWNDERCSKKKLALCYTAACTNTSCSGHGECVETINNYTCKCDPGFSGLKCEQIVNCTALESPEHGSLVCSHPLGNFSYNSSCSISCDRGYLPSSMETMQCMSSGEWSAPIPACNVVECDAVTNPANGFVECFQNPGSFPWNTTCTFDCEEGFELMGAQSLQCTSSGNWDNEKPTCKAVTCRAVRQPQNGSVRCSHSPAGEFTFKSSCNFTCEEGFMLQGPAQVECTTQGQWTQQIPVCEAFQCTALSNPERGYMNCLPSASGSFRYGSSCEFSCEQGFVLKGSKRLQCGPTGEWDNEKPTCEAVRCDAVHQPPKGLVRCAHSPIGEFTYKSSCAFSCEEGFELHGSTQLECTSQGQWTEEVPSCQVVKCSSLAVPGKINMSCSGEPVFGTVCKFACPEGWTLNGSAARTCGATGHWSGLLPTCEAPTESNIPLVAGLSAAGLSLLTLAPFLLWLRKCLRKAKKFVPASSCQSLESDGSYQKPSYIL

| SMILES | outcome [1] | outcome [2] | outcome [3] | outcome [4] | outcome [5] | outcome [6] | AC50 [3] | AC50 [5] | AC50 [6] | AC50 [1] | AC50 [4] | AC50 [2] |
| --- | --- | --- | --- | --- | --- | --- | --- | --- | --- | --- | --- | --- |
| C=C(C)[C@H]1CC=C(C)C(=O)C1 | inactive | inactive | inactive | inactive | inactive | inactive |  |  |  |  |  |  |
| Cc1cc(CCC(=O)OCCOCCOCCOC(=O)CCc2cc(C)c(O)c(C(C)(C)C)c2)cc(C(C)(C)C)c1O | inactive | inactive |  | inactive |  |  | 25.2 µM (active) | 25.3 µM (active) | 32.2 µM (active) |  |  |  |
| O=C(Nc1ccc2c(O)c(N=Nc3ccc(N=Nc4ccc(S(=O)(=O)O)cc4)cc3)c(S(=O)(=O)O)cc2c1)c1ccccc1 | inactive | inactive | inactive | inactive | inactive | inactive |  |  |  |  |  |  |
| CCCCCCC(CO)CCCC (centres undefined) | inactive | inactive | inactive | inactive | inactive | inactive |  | 37.3 µM (active) |  |  |  |  |
| C=C(C)C(=O)OCCOCCOCCOCCOC(=O)C(=C)C | inactive | inactive | inactive | inactive |  | inactive |  | 23.9 µM (active) |  |  |  |  |
| O=CN1CCOCC1 | inactive | inactive | inactive | inactive | inactive | inactive |  |  |  |  |  |  |
| COc1ccc(OC)c(N=Nc2c(O)ccc3ccccc23)c1 | inactive | inactive |  | inactive |  | inactive | 2.12 µM (active) | 2.25 µM (active) |  |  |  |  |
| CC1(C)CCC[C@]2(C)[C@H]3CCO[C@]3(C)CC[C@@H]12 | inactive | inactive |  | inactive |  | inactive | 31.8 µM (active) and 33.4 µM (active) | 33.6 µM (active) and 32.7 µM (active) |  | 26.4 µM (active) |  |  |
| CCOC(=O)C(C#N)=C(c1ccccc1)c1ccccc1 | inactive | inactive | inactive | inactive | inactive | inactive | 1.24 µM (active) | 14.1 µM (active) |  | 29.8 µM (active) | 20 µM (active) |  |
| CS(=O)(=O)c1ccc(C2=C(c3ccccc3)C(=O)OC2)cc1 | inactive | inactive | inactive | inactive | inactive | inactive |  |  |  |  |  |  |
| CCCCCC(C=O)=Cc1ccccc1 | inactive | inactive |  | inactive |  | inactive | 31 µM (active) | 33.1 µM (active) |  |  |  |  |
| CCCCCCCCCCCCCCCC(=O)OC/C=C(C)/C=C/C=C(C)/C=C/C1=C(C)CCCC1(C)C | inactive | inactive | inactive | inactive |  | inactive |  | 20 µM (active) |  |  |  |  |
| CCCCN(CCCC)C(=O)N(CCCC)CCCC |  | inactive |  |  |  |  | 11 µM (active) | 7.83 µM (active) | 20 µM (active) | 9.94 µM (active) | 15.6 µM (active) |  |
| O=C1c2ccccc2C(=O)c2c(O)ccc(O)c21 |  | inactive |  |  |  | inactive | 14.4 µM (active) | 16.5 µM (active) |  | 1.21 µM (active) | 3.15 µM (active) |  |
| CC(=O)c1c(C)c([N+](=O)[O-])c(C(C)(C)C)c([N+](=O)[O-])c1C | inactive | inactive | inactive | inactive | inactive | inactive |  |  |  |  |  |  |
| CC1(C)C2=CCCC(C)(C)[C@]23CC[C@H]1C3 | inactive | inactive |  | inactive |  | inactive | 35.6 µM (active) | 31.6 µM (active) |  |  |  |  |
| CN(c1nccc(=O)[nH]1)C1CCN(c2nc3ccccc3n2Cc2ccc(F)cc2)CC1 | inactive | inactive | inactive | inactive | inactive | inactive |  |  |  |  |  |  |
| Clc1cc(Cl)c(-c2c(Cl)c(Cl)cc(Cl)c2Cl)cc1Cl |  | inactive |  |  |  | inactive | 17.4 µM (active) | 14.3 µM (active) |  | 14.9 µM (active) | 10 µM (active) |  |
| CC=Cc1ccc(OCC)c(O)c1 | inactive | inactive | inactive | inactive | inactive | inactive |  |  |  |  |  |  |
| CC(C=O)Cc1ccc(C(C)(C)C)cc1 (centres undefined) | inactive | inactive |  | inactive | inactive | inactive | 20 µM (active) |  |  |  |  |  |
| CCCCOC(=O)CCCCCCCC(=O)OCCCC | inactive | inactive | inactive | inactive | inactive | inactive |  |  |  |  |  |  |
| CC(=O)C1(C)CC2=C(CCCC2(C)C)CC1C (centres undefined) |  |  |  |  |  |  | 12 µM (active) | 9.65 µM (active) | 26.8 µM (active) | 15.5 µM (active) | 34.4 µM (active) | 33.9 µM (active) |
| CSCCC=O | inactive | inactive | inactive | inactive |  | inactive |  | 38.6 µM (active) |  |  |  |  |
